Reference: PMC8384837, “Expanding the binding specificity for RNA recognition by a PUF domain”

Experiments:
Test in all cases: yeast three-hybrid, YBZ-1, SC-Leu-His + 0.5 mM 3-AT, 4 days
Conditions in all cases: tags: N-Gal4 AD-HA kept; label: inside an RPR1-promoter hybrid RNA with tandem MS2 sites; ssRNA
PUM1 PUF domain R6-TFD = biological target: T1, PUM1 PUF domain R6-TFD (Homo sapiens, UniProt Q14671 828-1176, N1043T;Y1044F;Q1047D)
T1 sequence: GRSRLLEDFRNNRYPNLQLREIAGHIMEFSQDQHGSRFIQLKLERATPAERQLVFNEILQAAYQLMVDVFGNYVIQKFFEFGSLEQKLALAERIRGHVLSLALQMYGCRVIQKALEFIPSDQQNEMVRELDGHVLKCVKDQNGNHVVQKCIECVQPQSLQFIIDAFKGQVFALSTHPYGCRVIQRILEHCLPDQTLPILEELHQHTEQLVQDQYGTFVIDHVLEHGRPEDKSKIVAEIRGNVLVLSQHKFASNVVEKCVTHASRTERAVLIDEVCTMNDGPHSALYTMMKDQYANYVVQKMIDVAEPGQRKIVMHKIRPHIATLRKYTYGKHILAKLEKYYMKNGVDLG
Summary of the method: (§1)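 Repeat regions from input (SC-Leu) and selection (SC-Leu-His + 0.5 mM 3-AT) plates were PCR-amplified and Illumina-sequenced after four days of growth. The cells were strain YBZ-1 with a LexA–MS2 coat fusion and a HIS3 reporter, co-expressing Pumilio-1 PUF domain libraries and matching RNA elements from a centromeric plasmid. The interaction score is the log change in variant frequency from input to selection, taken in log2 with a pseudocount of 1 for absent variants.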

PUM1 PUF domain R2-KIG = PUM1 PUF domain R2-KIG (Homo sapiens, UniProt Q14671 828-1176, N899K;Y900I;Q903G)
Summary of the method: as §1

PUM1 PUF domain R2-LWR = PUM1 PUF domain R2-LWR (Homo sapiens, UniProt Q14671 828-1176, N899L;Y900W;Q903R)
Summary of the method: as §1

PUM1 PUF domain R5-RKQ = PUM1 PUF domain R5-RKQ (Homo sapiens, UniProt Q14671 828-1176, C1007R;R1008K)
Summary of the method: as §1

PUM1 PUF domain R5-FRV = PUM1 PUF domain R5-FRV (Homo sapiens, UniProt Q14671 828-1176, C1007F;Q1011V)
Summary of the method: as §1

PUM1 PUF domain R5-RNS = PUM1 PUF domain R5-RNS (Homo sapiens, UniProt Q14671 828-1176, C1007R;R1008N;Q1011S)
Summary of the method: as §1

PUM1 PUF domain R1-QGR = PUM1 PUF domain R1-QGR (Homo sapiens, UniProt Q14671 828-1176, S863Q;R864G;Q867R)
Summary of the method: as §1

PUM1 PUF domain R1-GRN = PUM1 PUF domain R1-GRN (Homo sapiens, UniProt Q14671 828-1176, S863G;Q867N)
Summary of the method: as §1

PUM1 PUF domain R5-NGC = PUM1 PUF domain R5-NGC (Homo sapiens, UniProt Q14671 828-1176, C1007N;R1008G;Q1011C)
Summary of the method: as §1

PUM1 PUF domain R1-KMC = PUM1 PUF domain R1-KMC (Homo sapiens, UniProt Q14671 828-1176, S863K;R864M;Q867C)
Summary of the method: as §1

Sequence: GGCUAGAACUAGUGGAUCCCCCGGCGCCCGGCGGCUCGAGCCCGGGUAAGUGGAAAUAGUCUGCAUGCCGCCGGGCGCCAUGCCUGCAGGUCGACUCUAGAAAACAUG
- binding signal (PUM1 PUF domain R6-TFD): 4.99 log2 enrichment (interaction score)

Sequence: GGCUAGAACUAGUGGAUCCCCCGGCGCCCGGCGGCUCGAGCCCGGGUAAGUGUAAAGAGUCUGCAUGCCGCCGGGCGCCAUGCCUGCAGGUCGACUCUAGAAAACAUG
- binding signal (PUM1 PUF domain R2-KIG): 3.17 log2 enrichment (interaction score)
- binding signal (PUM1 PUF domain R2-LWR): 1.92 log2 enrichment (interaction score)

Sequence: GGCUAGAACUAGUGGAUCCCCCGGCGCCCGGCGGCUCGAGCCCGGGUAAGUGUCAAUAGUCUGCAUGCCGCCGGGCGCCAUGCCUGCAGGUCGACUCUAGAAAACAUG
- binding signal (PUM1 PUF domain R5-RKQ): 3.43 log2 enrichment (interaction score)
- binding signal (PUM1 PUF domain R5-FRV): 1.98 log2 enrichment (interaction score)
- binding signal (PUM1 PUF domain R5-RNS): 3.43 log2 enrichment (interaction score)

Sequence: GGCUAGAACUAGUGGAUCCCCCGGCGCCCGGCGGCUCGAGCCCGGGUAAGUGUAAAUCGUCUGCAUGCCGCCGGGCGCCAUGCCUGCAGGUCGACUCUAGAAAACAUG
- binding signal (PUM1 PUF domain R1-QGR): 2.69 log2 enrichment (interaction score)
- binding signal (PUM1 PUF domain R1-GRN): 3.33 log2 enrichment (interaction score)

Sequence: GGCUAGAACUAGUGGAUCCCCCGGCGCCCGGCGGCUCGAGCCCGGGUAAGUGUGAAUAGUCUGCAUGCCGCCGGGCGCCAUGCCUGCAGGUCGACUCUAGAAAACAUG
- binding signal (PUM1 PUF domain R5-NGC): 3.12 log2 enrichment (interaction score)

Sequence: GGCUAGAACUAGUGGAUCCCCCGGCGCCCGGCGGCUCGAGCCCGGGUAAGUGUAAAAAGUCUGCAUGCCGCCGGGCGCCAUGCCUGCAGGUCGACUCUAGAAAACAUG
- binding signal (PUM1 PUF domain R2-LWR): 3.68 log2 enrichment (interaction score)

Sequence: GGCUAGAACUAGUGGAUCCCCCGGCGCCCGGCGGCUCGAGCCCGGGUAAGUGUAAAUGGUCUGCAUGCCGCCGGGCGCCAUGCCUGCAGGUCGACUCUAGAAAACAUG
- binding signal (PUM1 PUF domain R1-KMC): 3.4 log2 enrichment (interaction score)
- binding signal (PUM1 PUF domain R1-GRN): 1.19 log2 enrichment (interaction score)

Sequence: GGCUAGAACUAGUGGAUCCCCCGGCGCCCGGCGGCUCGAGCCCGGGUAAGUGUUAAUAGUCUGCAUGCCGCCGGGCGCCAUGCCUGCAGGUCGACUCUAGAAAACAUG
- binding signal (PUM1 PUF domain R5-FRV): 2.68 log2 enrichment (interaction score)
- binding signal (PUM1 PUF domain R5-RNS): 4.14 log2 enrichment (interaction score)
